According to PubChem BioAssay (EPA / NIEHS):
Records with an inconclusive call do not appear. Calls of active or inactive are those of the source. The calls were made as follows: active = hit-call score of the fitted dose curve at least 0.9, where 1 is the maximum; inconclusive = response in the unintended direction; inactive = score below 0.9.

These compounds were tested against Androgen receptor (Homo sapiens) (UniProt P10275) (assay: ATG_AR_TRANS: Attagene TRANS-FACTORIAL HepG2 Assay for human Androgen Receptor (AR) (AID 2282973)). Settings: HepG2 Attagene TRANS-FACTORIAL AR reporter transcription.
Chain of Androgen receptor (Homo sapiens) (P10275 whole entry, looked up): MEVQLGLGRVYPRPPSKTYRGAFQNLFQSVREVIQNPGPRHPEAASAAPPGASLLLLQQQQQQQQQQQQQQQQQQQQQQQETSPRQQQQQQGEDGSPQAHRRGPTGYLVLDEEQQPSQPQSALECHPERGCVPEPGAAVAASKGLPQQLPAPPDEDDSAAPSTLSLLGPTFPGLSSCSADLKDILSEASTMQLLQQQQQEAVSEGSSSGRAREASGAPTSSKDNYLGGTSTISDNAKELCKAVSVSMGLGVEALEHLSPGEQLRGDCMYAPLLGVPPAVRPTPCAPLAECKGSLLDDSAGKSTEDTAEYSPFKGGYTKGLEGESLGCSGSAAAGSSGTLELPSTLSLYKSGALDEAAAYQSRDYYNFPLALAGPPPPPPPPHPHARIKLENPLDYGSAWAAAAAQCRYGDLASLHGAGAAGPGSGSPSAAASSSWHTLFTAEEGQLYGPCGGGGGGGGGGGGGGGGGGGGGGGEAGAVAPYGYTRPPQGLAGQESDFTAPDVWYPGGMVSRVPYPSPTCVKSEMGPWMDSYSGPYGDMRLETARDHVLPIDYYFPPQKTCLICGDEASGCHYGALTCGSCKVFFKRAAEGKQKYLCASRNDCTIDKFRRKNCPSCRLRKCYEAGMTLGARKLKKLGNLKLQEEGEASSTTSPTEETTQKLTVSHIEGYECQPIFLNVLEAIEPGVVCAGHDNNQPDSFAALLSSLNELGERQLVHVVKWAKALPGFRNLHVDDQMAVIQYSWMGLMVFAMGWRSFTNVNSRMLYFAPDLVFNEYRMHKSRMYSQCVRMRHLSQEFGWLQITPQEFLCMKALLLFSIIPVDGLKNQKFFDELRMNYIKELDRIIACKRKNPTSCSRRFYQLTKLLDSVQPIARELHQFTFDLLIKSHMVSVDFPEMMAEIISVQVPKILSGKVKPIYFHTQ
Procedure: ATG_TRANS is a cell-based, multiplexed-readout assay that uses HepG2, a human liver cell line, with measurements taken at 24 hours after chemical dosing in a 24-well plate.ATG_AR_TRANS is one of 30 assay component(s) measured or calculated from the ATG_TRANS assay. It is designed to make measurements of mRNA induction, a form of inducible reporter, as detected with fluorescence intensity signals by Reverse transcription polymerase chain reaction (RT-PCR) and Capillary electrophoresis technology.Data from the assay component ATG_AR_TRANS was analyzed into 1 assay endpoint. This assay endpoint, ATG_AR_TRANS, was analyzed in the positive analysis fitting direction relative to DMSO as the negative control and baseline of activity. Using a type of inducible reporter, measures of mRNA for gain-of-signal activity can be used to understand the reporter gene at the transcription factor-level as they relate to the gene AR. Furthermore, this assay endpoint can be referred to as a primary readout, because this assay has produced multiple assay endpoints where this one serves a reporter gene function. To generalize the intended target to other relatable targets, this assay endpoint is annotated to the nuclear receptor intended target family, where the subfamily is steroidal.
Human liver HepG2 cells are transiently transfected with multiple reporter transcription units (MRTUs) in 6-well plates using FuGene 6 reagent (Roche; 3 ml FuGene/1 mg DNA). The MRTU constructs are regulated by a cis-regulating element (promoter). […] A major difference between the CIS and TRANS system is that in CIS activities of endogenous TFs are measured, whereas the TRANS assay evaluates changes in activities of exogenous, chimeric NR-Gal4 proteins. […] At the end of 24 hour incubation, total RNA was isolated using TriZol reagent (Invitrogen). The isolated RNA is then reverse-transcribed using oligo(dT) primer and Mo-MLV reverse transcriptase (Invitrogen) with DNAse I (Ambion) treatment for 30 min. The one-tenth of the produced cDNA was amplified by PCR using Taq DNA polymerase (Invitrogen) and two reporter sequence-specific primers. The PCR products were fluorescently labeled by primer extension with 6-arboxyfluorescein (6-FAM) 5'-labeled reporter sequence-specific primer (2 min at 95 C, 20 s at 68 C and 10 min at 72 C) and these products were digested with 5U of HpaI (New England Biolabs) for 2h at 37 C. The fragments were purified using Qiaquick PCR columns (Qiagen), analyzed on an ABI 3130xL genetic analyzer (Applied Biosystems) with peak positions identified by using a set of X-rhodamine (ROX)-labeled MapMarker1000 molecular weight standards (BioVentures). The raw capillary electrophoresis data was processed using Attagraph software (Attagene).

SMILES	outcome
COc1nc(C)nc(NC(=O)NS(=O)(=O)c2ccccc2CCC(F)(F)F)n1	inactive
Cc1ccc(-c2c(Cl)nc(C#N)n2S(=O)(=O)N(C)C)cc1	inactive
CO/C=C(/C(=O)OC)c1ccccc1Oc1cc(Oc2ccccc2C#N)ncn1	inactive
O=C(Nc1ccccc1)Nc1ccnc(Cl)c1	inactive
Cc1cc(Cl)ccc1OCC(=O)O	inactive
CCOC(=O)CC(SP(=S)(OC)OC)C(=O)OCC (stereo unspecified)	inactive
CCCC1COC(Cn2cncn2)(c2ccc(Cl)cc2Cl)O1 (stereo unspecified)	inactive
N#Cc1nn(-c2c(Cl)cc(C(F)(F)F)cc2Cl)c(N)c1S(=O)C(F)(F)F (stereo unspecified)	inactive
N#CC(CCc1ccc(Cl)cc1)(Cn1cncn1)c1ccccc1 (stereo unspecified)	inactive
CN(C)C(=S)SSC(=S)N(C)C	inactive
CC(C)Oc1cc(-n2nc(C(C)(C)C)oc2=O)c(Cl)cc1Cl	inactive
